According to the supplement of paper PMC6555819:

How the values were obtained:
Assay in all cases: PBM binding z-score (relative to random genomic background probes); higher = stronger binding; sequences stand for … in GC…GCGATTGACAGCGTAGAATGAAGG
[1] = system: FXR:RXRa (NR concentration 270 nM, RXRa partner concentration 90 nM)
Summary of the method: (§1)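 Each nuclear receptor dimer, without ligand, was incubated for 1 h on custom Agilent 4×180K protein-binding microarrays. Binding was detected with antibodies against each partner (one per run), and scanned fluorescence was regression-normalized. The binding z-scores are referenced to random human genomic background probes.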

[2] = system: LXRa:RXRa (NR concentration 270 nM, RXRa partner concentration 90 nM)
Summary of the method: as §1

[3] = system: LXRa homodimer (NR concentration 270 nM)
Summary of the method: as §1

[4] = system: LXRb:RXRa (NR concentration 270 nM, RXRa partner concentration 90 nM)
Summary of the method: as §1

[5] = system: LXRb homodimer (NR concentration 270 nM)
Summary of the method: as §1

[6] = system: PPARa:RXRa (NR concentration 270 nM, RXRa partner concentration 90 nM)
Summary of the method: as §1

[7] = system: PPARg:RXRa (NR concentration 180 nM, RXRa partner concentration 90 nM)
Summary of the method: as §1

[8] = system: PPARg:RXRa 270nM:90nM, anti-RXR (NR concentration 270 nM, RXRa partner concentration 90 nM)
Summary of the method: as §1

[9] = system: PPARg:RXRa 30nM:10nM, anti-RXR (NR concentration 30 nM, RXRa partner concentration 10 nM)
Summary of the method: as §1

[10] = system: PPARg:RXRa 90nM:30nM, anti-RXR (NR concentration 90 nM, RXRa partner concentration 30 nM)
Summary of the method: as §1

Sequence	PBM binding z-score [1]	PBM binding z-score [2]	PBM binding z-score [3]	PBM binding z-score [4]	PBM binding z-score [5]	PBM binding z-score [6]	PBM binding z-score [7]	PBM binding z-score [8]	PBM binding z-score [9]	PBM binding z-score [10]
ACTAGTTGGTCAGGTGAGGTCACACACAATTCGG	3.87	3.4	2.65	3.35	0.501	3.83	2.36	2.68	0.906	1.88
ATCGAAAGGTCGTGCGGTGAGTATACAGAAAGGC	5.34	4.25	0.222	3.12	1.5	4.84	3.25	3.58	1.04	2.23
TCTTGTAGATCAACAGGAGTTTAAGAAAGATCGA	-0.268	0.229	-0.339	-0.131	-0.759	0.604	0.0426	1.19	2.22	1.87
CGAACTAGGTCATCCAGGACAGTGATTACATTGA	4.19	2.8	0.631	2.2	-0.108	4.62	7.63	6.33	3.95	5.79
CCTGCTAGCTCAATGGTCAGCTAAAGCAGCTCGC	-0.674	-0.624	-0.571	-0.457	-0.691	-0.408	-0.805	-0.234	-0.854	-0.539
CGAACTAGGTCAGAACAGGATAGTGAAGGATGAT	1.16	0.877	-0.252	0.463	-0.465	3.33	5.21	4.24	1.75	3.34
CGAACGAGGGCATGAGTTCATAGCAAATGCCGAT	2.26	2.23	1	1.51	-0.903	3.24	2.37	2.91	0.55	2.23
AGAACGAGGGCACGCTGAATTGATAGCAGAGTAG	0.635	0.375	-0.408	0.0938	-0.694	1.92	2.24	2.02	0.73	1.04
ACCGAAAGGTCGACGAGGTGAGTATACACCGTTT	4.37	3.09	0.178	2.83	-0.0188	4.42	2.71	3.21	0.781	2.02
CCGACTGGGGCGAAGGTTACCATACTCAGTACGA	-0.11	-0.108	-0.381	0.654	-1.24	3.09	7.04	7.02	5.36	6.85
CGAACTAGGTCAGAACACGACAGTGAAGGATGAT	1.16	0.462	-0.145	0.53	-0.0845	3.26	5.4	4.53	1.68	3.56
GATACAGGGTCAAGTCCAGAGTACGCGTATTGAT	7.3	4.84	0.0543	4.3	0.511	5.77	5.91	5.85	2.51	4.33
TAGCCCAGGTCATGGGCCAGTATACCACGCGAAC	5.49	3.68	0.403	2.34	-0.434	4.31	3.87	3.37	0.448	2.04
TGAATGAGGTTATCAGATCAGGGAACGTTGCAAA	1.75	1.5	-0.39	1.18	-0.266	3.2	1.74	2.18	0.777	1.28
CCTACTGGGCCATTCTGAGGTCATTGATCATATG	2.12	3.35	4.95	2.83	0.173	3.25	1.63	2.38	0.733	1.84
CCCGACAGGTGAAAGGTAACTCAGTCTGGTACGC	0.639	0.898	-0.133	0.876	-0.143	3.39	5.1	5.75	3.73	5.61
ATCTCTAGGAAAGACTCAGTTCAGTGAAGAACGC	0.193	0.324	0.437	0.164	0.531	-0.385	-0.00135	-0.209	-0.24	-0.119
ATCGAAAGGTCGAGATGAGTATAGAGAAAGGGAA	3.74	3.2	0.146	2.54	0.748	4.2	2.56	2.97	0.989	2
CGAACTAGGTCATTGACAGGTCAGTGAATAGTAA	4.77	4.22	2.06	3.2	0.218	5.01	7.86	6.55	3.81	6.32
ACTTACGGGTCAACGAGGTGATAGCACGCGTATA	6.81	4.17	0.0422	3.7	0.296	5.53	5.36	5	2.26	4.11
TCATATCGGTAAACAGGTGAAAGTCCGTAAGTTA	0.957	0.857	0.341	0.799	0.0218	1.89	1.04	2.91	4.03	3.5
AGAATGAGGTTATACGTAGATCAGGTAAGAAAGT	2.3	2.13	0.183	1.72	-0.0403	3.17	2.14	2.25	0.708	1.53
ACTAGCAGGCCAGGGGTCACTCAAGATTAGTCCG	4.12	3.93	0.488	4.47	0.258	5.04	6.84	6.37	4.58	6.76
TAGCCTAGGTCATGCGGGCCAGTGTAGTGTCGGC	3.71	2.88	-0.0482	1.38	-0.348	3.17	1.5	2.27	-0.122	1.26
CCGCCTAGGTCAGGGCCAGTATAGGAGGAACGTT	1.6	1.11	-0.253	1.1	-0.93	2.15	0.674	0.881	-0.497	-0.0982
